For nine targets, log2 fold change results are on record in the supplement of paper PMC10849652.

Test in all cases: log2 fold change, soluble protein after heating vs DMSO (PISA); higher = thermal stabilisation; K562 cells, 10 uM, 30 min; active = over 0.2 and 3.5 SD of the protein, either way, in both replicates (recomputed)
Compound in assay [1]: C1=CC=C(C=C1)[C@H](COC2=CC3=C(C=C2)NC(=O)N3)NC(=O)C4=CC=CN(C4=O)CC5=CC(=C(C=C5)F)F
The essentials:
(§1)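 Soluble protein was defined as the supernatant after 21,000xg for 90 min. It came from K562 cells at 2×10^6 cells/mL given 10 μM compound for 30 min, heated in aliquots for 3 min across 48°C-58°C, pooled, and extracted in PBS with 0.5% NP-40 at 4°C, and was quantified by TMTpro 16plex LC-MS/MS with equalised channel sums. Thermal stability against control samples, from duplicates, is reported as log2 fold change.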

Compound in assay [2]: CC1=C(SC2=C1C(=N[C@H](C3=NN=C(N32)C)CC(=O)N)C4=CC=C(C=C4)Cl)C
The essentials:
as §1

Compound in assay [3]: CC1=C2C(=CC=C1)N=C(N(C2=O)C3=CC=CC=C3C)CN4C=NC5=C(N=CN=C54)N
A digest of the protocol: as §1

Compound in assay [4]: Cc1sc2c(c1C)C(c1ccc(Cl)cc1)=N[C@@H](CC(=O)OC(C)(C)C)c1nnc(C)n1-2
A digest of the protocol: as §1

Compound in assay [5]: c1ccc([C@@H]2C[C@H]2NC2CCNCC2)cc1
The essentials: as §1

Of roughly 7,900 targets only a part is listed; those with a hit were picked by preference. About 0.6% of all pairs of compound and target were hits. Values without a mark were called inactive.

Sequence of UniProt P31749 (P31749 whole entry, looked up): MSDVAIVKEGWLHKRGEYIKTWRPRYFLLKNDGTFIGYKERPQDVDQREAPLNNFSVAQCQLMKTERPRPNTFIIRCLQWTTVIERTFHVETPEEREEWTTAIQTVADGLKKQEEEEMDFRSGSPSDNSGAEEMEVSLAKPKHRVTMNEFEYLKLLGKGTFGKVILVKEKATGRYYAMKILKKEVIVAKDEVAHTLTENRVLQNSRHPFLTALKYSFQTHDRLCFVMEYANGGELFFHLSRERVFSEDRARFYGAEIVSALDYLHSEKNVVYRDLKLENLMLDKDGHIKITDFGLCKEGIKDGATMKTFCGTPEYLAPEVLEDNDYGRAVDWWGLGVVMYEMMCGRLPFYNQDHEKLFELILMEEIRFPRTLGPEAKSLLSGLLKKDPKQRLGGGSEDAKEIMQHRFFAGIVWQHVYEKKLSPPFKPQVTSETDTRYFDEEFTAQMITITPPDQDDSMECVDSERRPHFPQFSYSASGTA
Sequence of UniProt Q93084 (Q93084 whole entry, looked up): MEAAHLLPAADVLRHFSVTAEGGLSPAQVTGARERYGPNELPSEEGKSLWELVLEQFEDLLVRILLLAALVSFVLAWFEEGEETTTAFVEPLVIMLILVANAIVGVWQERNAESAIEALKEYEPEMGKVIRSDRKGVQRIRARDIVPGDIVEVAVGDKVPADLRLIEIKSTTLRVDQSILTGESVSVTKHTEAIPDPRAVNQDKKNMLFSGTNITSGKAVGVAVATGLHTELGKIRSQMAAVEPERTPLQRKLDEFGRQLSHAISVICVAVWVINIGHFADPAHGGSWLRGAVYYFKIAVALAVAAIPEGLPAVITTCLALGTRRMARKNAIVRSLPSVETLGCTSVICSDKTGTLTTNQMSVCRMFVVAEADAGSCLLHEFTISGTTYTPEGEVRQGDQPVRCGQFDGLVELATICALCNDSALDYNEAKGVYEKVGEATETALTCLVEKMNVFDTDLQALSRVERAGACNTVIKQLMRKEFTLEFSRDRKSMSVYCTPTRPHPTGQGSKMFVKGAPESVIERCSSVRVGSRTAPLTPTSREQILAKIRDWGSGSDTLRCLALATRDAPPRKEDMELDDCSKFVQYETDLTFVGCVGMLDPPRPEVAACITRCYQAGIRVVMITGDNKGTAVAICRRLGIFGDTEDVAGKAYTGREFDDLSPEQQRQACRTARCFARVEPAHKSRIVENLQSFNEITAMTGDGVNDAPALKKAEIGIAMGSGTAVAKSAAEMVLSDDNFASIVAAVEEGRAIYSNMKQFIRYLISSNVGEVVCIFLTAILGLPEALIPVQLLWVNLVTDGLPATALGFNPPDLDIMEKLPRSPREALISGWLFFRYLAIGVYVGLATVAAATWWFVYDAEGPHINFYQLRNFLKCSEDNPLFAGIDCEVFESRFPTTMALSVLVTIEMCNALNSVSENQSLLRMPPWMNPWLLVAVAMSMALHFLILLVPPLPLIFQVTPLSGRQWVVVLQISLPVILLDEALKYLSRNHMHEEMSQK
Sequence of UniProt P31939 (P31939 whole entry, looked up): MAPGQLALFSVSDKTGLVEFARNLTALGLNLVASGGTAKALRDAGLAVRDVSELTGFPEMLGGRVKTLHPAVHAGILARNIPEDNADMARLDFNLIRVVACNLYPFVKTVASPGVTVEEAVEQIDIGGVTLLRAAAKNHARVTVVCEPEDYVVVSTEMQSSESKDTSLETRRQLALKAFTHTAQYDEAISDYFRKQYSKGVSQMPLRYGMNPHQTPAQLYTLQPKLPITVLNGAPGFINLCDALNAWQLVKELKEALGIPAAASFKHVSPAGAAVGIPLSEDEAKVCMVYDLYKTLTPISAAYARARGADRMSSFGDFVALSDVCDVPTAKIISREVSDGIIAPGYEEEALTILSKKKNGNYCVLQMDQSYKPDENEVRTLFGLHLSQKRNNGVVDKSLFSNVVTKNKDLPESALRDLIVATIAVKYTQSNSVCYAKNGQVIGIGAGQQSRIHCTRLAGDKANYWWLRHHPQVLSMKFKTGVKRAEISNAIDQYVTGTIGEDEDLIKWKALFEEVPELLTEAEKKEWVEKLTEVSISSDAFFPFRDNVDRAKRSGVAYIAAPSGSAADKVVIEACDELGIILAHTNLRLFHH
Sequence of UniProt Q9UNA0 (Q9UNA0 whole entry, looked up): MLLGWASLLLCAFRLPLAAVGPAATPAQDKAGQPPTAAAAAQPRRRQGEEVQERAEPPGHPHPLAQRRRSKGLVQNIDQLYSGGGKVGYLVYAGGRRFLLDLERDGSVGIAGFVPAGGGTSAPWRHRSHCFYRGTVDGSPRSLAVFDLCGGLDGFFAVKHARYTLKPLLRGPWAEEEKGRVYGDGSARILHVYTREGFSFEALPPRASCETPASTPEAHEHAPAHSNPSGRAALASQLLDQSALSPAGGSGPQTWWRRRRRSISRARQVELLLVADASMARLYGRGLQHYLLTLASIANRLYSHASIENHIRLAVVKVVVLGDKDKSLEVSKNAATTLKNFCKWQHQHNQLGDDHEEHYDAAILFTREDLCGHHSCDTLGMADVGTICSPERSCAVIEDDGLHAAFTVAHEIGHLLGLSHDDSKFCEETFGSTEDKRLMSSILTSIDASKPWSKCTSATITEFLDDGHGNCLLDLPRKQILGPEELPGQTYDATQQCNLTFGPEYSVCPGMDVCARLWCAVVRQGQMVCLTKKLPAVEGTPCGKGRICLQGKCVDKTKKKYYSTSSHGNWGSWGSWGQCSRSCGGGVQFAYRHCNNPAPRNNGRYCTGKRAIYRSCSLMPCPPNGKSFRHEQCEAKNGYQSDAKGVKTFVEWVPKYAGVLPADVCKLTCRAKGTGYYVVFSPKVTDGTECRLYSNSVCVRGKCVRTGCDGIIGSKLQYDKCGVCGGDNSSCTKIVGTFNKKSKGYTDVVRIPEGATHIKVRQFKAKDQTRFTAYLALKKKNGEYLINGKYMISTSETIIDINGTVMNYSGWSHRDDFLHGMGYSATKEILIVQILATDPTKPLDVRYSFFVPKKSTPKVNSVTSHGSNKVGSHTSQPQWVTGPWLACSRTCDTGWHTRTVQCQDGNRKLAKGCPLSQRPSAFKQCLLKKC
Sequence of UniProt Q9H7F0 (Q9H7F0 whole entry, looked up): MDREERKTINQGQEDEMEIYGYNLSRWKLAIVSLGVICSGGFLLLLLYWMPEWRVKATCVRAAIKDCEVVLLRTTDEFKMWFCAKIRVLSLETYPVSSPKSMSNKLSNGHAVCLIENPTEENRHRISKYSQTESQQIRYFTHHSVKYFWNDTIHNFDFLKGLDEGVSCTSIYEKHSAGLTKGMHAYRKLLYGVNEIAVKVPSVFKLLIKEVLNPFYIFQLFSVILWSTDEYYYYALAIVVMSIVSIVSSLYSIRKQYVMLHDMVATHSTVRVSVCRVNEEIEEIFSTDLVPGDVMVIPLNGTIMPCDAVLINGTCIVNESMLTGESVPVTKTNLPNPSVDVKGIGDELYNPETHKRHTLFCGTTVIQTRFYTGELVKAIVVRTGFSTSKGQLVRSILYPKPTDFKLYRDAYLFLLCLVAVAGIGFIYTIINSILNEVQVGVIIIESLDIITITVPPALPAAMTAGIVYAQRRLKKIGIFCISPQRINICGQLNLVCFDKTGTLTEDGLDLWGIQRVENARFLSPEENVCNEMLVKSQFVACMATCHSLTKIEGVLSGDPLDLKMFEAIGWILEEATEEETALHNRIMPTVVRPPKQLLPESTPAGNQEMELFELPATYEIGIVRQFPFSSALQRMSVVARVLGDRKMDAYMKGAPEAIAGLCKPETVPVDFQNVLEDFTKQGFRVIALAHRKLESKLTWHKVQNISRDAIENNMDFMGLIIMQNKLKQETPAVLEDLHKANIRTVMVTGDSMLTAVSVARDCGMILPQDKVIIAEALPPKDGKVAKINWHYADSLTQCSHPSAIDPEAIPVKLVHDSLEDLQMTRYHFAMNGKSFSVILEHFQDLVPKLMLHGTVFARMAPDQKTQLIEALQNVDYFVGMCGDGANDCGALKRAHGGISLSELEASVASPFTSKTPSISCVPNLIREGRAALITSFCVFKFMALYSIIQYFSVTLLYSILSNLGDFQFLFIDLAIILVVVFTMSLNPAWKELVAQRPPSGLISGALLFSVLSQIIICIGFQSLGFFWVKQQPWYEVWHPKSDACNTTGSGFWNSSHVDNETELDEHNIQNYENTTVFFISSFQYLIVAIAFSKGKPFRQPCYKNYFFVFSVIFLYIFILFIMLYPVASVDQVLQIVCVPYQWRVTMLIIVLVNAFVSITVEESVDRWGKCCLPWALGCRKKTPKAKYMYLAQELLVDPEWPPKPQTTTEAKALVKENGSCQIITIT
Sequence of UniProt Q13795 (Q13795 whole entry, looked up): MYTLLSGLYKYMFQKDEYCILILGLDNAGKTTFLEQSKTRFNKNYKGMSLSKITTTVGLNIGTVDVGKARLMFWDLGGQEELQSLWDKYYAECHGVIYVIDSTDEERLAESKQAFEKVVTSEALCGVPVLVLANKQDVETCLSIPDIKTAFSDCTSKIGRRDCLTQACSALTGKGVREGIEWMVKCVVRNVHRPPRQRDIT

With ATIC (UniProt P31939), the log2 fold change in assay [1] was -0.023; in assay [2], 0.039; in assay [3], 0.073; in assay [4] it was -0.041; in assay [5] it was -0.012.

On to ADAMTS5 (UniProt Q9UNA0), for which the log2 fold change in assay [1] was 0.149; in assay [2], 0.106; in assay [3], 0.152; in assay [4] it was -0.076; in assay [5], -0.028.

Take ARFRP1 (UniProt Q13795): the log2 fold change was 0 in assay [1]; -0.066 in assay [2]; -0.03 in assay [3]; -0.021 in assay [4]; 0.029 in assay [5].

In the case of ATP2A3 isoform 2 (UniProt Q93084), the log2 fold change is -0.01 in assay [1]; 0.035 in assay [2]; 0.036 in assay [3]; -0.002 in assay [4]; 0.01 in assay [5].

For the target APOB (UniProt P04114), the log2 fold change is 0.041 in assay [1]; 0.028 in assay [2]; 0.055 in assay [3]; 0.034 in assay [4]; -0.013 in assay [5].

Consider ATP11A (UniProt P98196), for which the log2 fold change in assay [1] is 0.001; in assay [2] it was -0.003; in assay [3], 0.085; in assay [4], -0.034; in assay [5], 0.062.

In the case of AKT1 (UniProt P31749), the log2 fold change in assay [1] is -0.068; in assay [2], 0.018; in assay [3] it was 0.034; in assay [4] it was 0.042; in assay [5], -0.072.

On to BRD4 (UniProt O60885), for which the log2 fold change in assay [1] is -0.116; in assay [2], 2.22 (active); in assay [3], 0.141; in assay [4], 1.99 (active); in assay [5], 0.029.

In the case of ATP13A3 (UniProt Q9H7F0), the log2 fold change was -0.038 in assay [1]; 0.008 in assay [2]; 0.016 in assay [3]; 0.018 in assay [4]; -0.101 in assay [5].
